High-throughput results as filed in PubChem BioAssay.
ATXN2 expr inh – ATXN2 expression inhibition. Potency, µM (highest dose often 57 µM), without a hit: at the highest dose activity change, negative = inhibition, most hits filed as inhibitors. 360,000 compounds, 0.72% hits. HEK-293 ATXN2-luciferase reporter, luminescence, 24 h; note: % is set by controls: 0 for no effect and ±100 for the full control effect; nearly all actives have a fitted effect of over 55% in size
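qHTS (up to 57 uM final) was run with 24 h compound exposure of reporter cells at 37 °C. Each well was multiplexed: SteadyGlo luminescence measured ATXN2-luciferase expression after a fluorogenic Gly-Phe-AFC viability readout (25 uM final).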
ATXN viability – reduces viability in counter-screen for ATXN expression inhibitors. S2 cells (HEK-293 line with an ATXN2-luciferase reporter) viability, CellTiter-Fluor protease fluorescence, 24 h. Potency, µM (top dose mostly 56.7 µM), actives largely listed as cytotoxic. 400,000 compounds, 0.49% hits; note: nearly all actives have a fitted effect of over 40% in size
TGFb SMAD3 inh – blocks TGF-b signaling | HepG2 CAGA-GFP TGF-b/SMAD3 reporter, GFP fluorescence, 18 h; TGF-beta stimulated, 500 pg/mL final | Potency, µM (doses to about 46.1 µM), inactives show top-dose activity, negative = inhibition, usual class: inhibitors | 410,000 compounds, 1.2% hits | AID 588855; note: % is set by controls: 0 for no effect and ±100 for the full control effect; nearly all actives have a fitted effect of over 65% in size
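Read-out: total well GFP (ex488/em500-530) summed from mean per-cell fluorescence. Cells: HEPG2 CAGA-GFP, 1% FBS DMEM, 18 h at 37 degrees C with 500 pg/mL final TGF-beta. Unstimulated wells served as the full-inhibition control; stimulated DMSO wells = 0%.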
Gal4-VP16 FLuc – Gal4-VP16 reporter inhibition counter-screen; 310,000 compounds, 3.5% hits; Drosophila S2 Gal4-VP16 UAS-luciferase, luminescence, 20 h; Potency, µM (highest dose often 53.6 µM), for inactives: at the top dose activity, negative = inhibition, hits mostly inhibitors; AID 2546;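 note: Gal4-VP16 expression switched on by copper sulfate through the metallothionein promoter; % is set by controls: 0 for no effect and ±100 for the full control effect; nearly all actives have a fitted effect of over 50% in size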
HepG2 tox – counter-screen for TGF-b inhibitors: cytotoxicity in HepG2 cells; HepG2 CAGA-GFP viability, ATP luminescence, 18 h; Potency, µM (titrated, usually from 46.1 µM), for the others: top-dose activity change, negative = cytotoxicity, most hits filed as cytotoxic; 410,000 compounds, 0.76% hits; AID 588856
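HepG2 CAGA-GFP cells (1000/well, DMEM with 1% FBS) received compound, then TGF-beta at 500 pg/mL final, and were incubated 18 hours at 37 degrees C. Viability was read by CellTiter-Glo luminescence. Media-only wells were set as complete cell-killing and DMSO as no toxicity.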
RORgamma inh – blocks mouse ROR gamma transcriptional activity | P51450 | Drosophila S2 Gal4-RORgamma UAS-luciferase reporter, 20 h | Potency, µM (series often up to 53.6 µM), inactives show at the top dose activity change, negative = inhibition, hits mostly inhibitors | 310,000 compounds, 5.4% hits | AID 2551; note: % is set by controls: 0 for no effect and ±100 for the full control effect; nearly all actives have a fitted effect of over 60% in size
Target sequence (P51450 whole entry, looked up, the tested form may be a part): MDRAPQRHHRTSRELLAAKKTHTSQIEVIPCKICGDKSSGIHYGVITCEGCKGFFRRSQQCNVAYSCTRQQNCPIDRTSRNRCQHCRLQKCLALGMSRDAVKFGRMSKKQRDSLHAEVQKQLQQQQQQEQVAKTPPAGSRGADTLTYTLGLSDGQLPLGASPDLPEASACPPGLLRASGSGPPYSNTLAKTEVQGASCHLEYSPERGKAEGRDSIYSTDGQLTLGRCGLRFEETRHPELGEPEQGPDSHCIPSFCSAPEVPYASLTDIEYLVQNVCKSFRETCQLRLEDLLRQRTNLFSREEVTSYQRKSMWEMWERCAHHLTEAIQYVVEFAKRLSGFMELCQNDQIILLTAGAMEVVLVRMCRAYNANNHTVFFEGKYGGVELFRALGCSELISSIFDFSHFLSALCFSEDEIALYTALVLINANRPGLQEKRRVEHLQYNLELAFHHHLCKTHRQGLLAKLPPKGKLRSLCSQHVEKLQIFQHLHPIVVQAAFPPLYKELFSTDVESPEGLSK
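ROR gamma transcriptional activity was tracked as Gal4-UAS luciferase output in stably transfected Drosophila Schneider cells, with compound added 1 hr before 700 uM copper sulfate induction and a 20 hr ambient-temperature incubation.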
* hit, by the source's call; [ ] = another dose, or the depositor's remark. Only some compounds are listed: those with a hit (about 6.1% of all), similar ones and a draw of the others. Calls come from the whole dose curve; as a rule, active = well fitted curve in the direction sought with a large enough effect; inconclusive = small, poorly fitted or top-dose-only effect, or another doubt; inactive = no such curve, though single readings can be large; an effect the other way counts as inactive or inconclusive. Potency is the fitted concentration of half-maximal effect.

CC(=O)c1c(C)[nH]c(C(=O)Nc2nc(C)cs2)c1C was read as ATXN2 expr inh inconclusive, ATXN viability inactive, TGFb SMAD3 inh -10%, Gal4-VP16 FLuc 10µM*, HepG2 tox 3% and RORgamma inh 4.5µM*.
Cn1ncc(Br)c1C(=O)NC(=S)N1CCN(c2ccccn2)CC1 was read as ATXN2 expr inh 7%, ATXN viability inactive, TGFb SMAD3 inh 16%, Gal4-VP16 FLuc 11µM*, HepG2 tox 13% and RORgamma inh 6.3µM*.
`N=c1c(S(=O)(=O)c2ccc(Br)cc2)cc2c(=O)n3ccccc3nc2n1Cc1ccco1` gave TGFb SMAD3 inh 7.9µM*, Gal4-VP16 FLuc -9%, HepG2 tox -64% and RORgamma inh -3%.
For CC1CCN(S(=O)(=O)c2ccc3c(c2)C(=NO)c2cc(S(=O)(=O)N4CCC(C)CC4)ccc2-3)CC1 the results were ATXN2 expr inh 3.5µM*, ATXN viability 3.2µM*, TGFb SMAD3 inh 8.9µM*, Gal4-VP16 FLuc 0.79µM*, HepG2 tox 1.3µM* and RORgamma inh 1.8µM*.
`CC1CCC(C(C)C)C(OC(=O)CSc2nc(N)cc(=O)[nH]2)C1` (stereo not given) gave ATXN2 expr inh -12%, ATXN viability inactive, TGFb SMAD3 inh -12%, Gal4-VP16 FLuc -7%, HepG2 tox -25% and RORgamma inh 4%.
C[C@H]1CC[C@H]2C(=O)N3[C@H](c4ccc(Br)cc4)[C@@H](C)CC[C@H]3C(=O)N2[C@@H]1c1ccc(Br)cc1 was read as Gal4-VP16 FLuc -10%[10 µM] and RORgamma inh 3%[10 µM].
`CCC(C)Sc1cc(-c2nc3ccccn3c2NC2CCCCC2)ccc1OC` (stereo not given) gave ATXN2 expr inh inconclusive, ATXN viability 32µM*, TGFb SMAD3 inh inconclusive and HepG2 tox -117%.
`COc1ccc2c(c1)C(=O)[C@H](OC(=O)NS(=O)(=O)c1ccc(F)cc1)[C@@H](c1ccc(OC)c(Br)c1)O2` gave Gal4-VP16 FLuc -13% and RORgamma inh inconclusive.
Screening COc1ccc(C(=O)NCc2nc(-c3ccccc3NC(=O)c3cc(C)oc3C)oc2C)cc1F returned ATXN viability inactive.
`CCOC(=O)c1sc(NNC(=O)c2ccc(F)cc2)nc1C` gave ATXN2 expr inh -17%, ATXN viability inactive, TGFb SMAD3 inh 19%, Gal4-VP16 FLuc 7.1µM*, HepG2 tox -12% and RORgamma inh 0.71µM*.
Screening OC(CN1C=CCc2ccccc21)c1ccc(Cl)cc1Cl (stereo not given) returned TGFb SMAD3 inh 0% and HepG2 tox -17%.
For O=C(NCCc1ccc(F)cc1)C(=O)NCC(c1cccs1)S(=O)(=O)c1ccccc1 (stereo not given) the results were TGFb SMAD3 inh -14% and HepG2 tox 0%.
CC1CCC(NC(=O)c2ccc(CS(=O)(=O)c3cccc(C(F)(F)F)c3)o2)CC1 (stereo not given) was read as ATXN2 expr inh 3%, ATXN viability inactive, TGFb SMAD3 inh inconclusive and HepG2 tox -3%.
Screening O=C(N/N=C/c1ccc(N2CCOCC2)s1)c1ccccc1Cl returned ATXN2 expr inh 11%, ATXN viability inactive, TGFb SMAD3 inh -4%, Gal4-VP16 FLuc inconclusive, HepG2 tox -9% and RORgamma inh 7.9µM*.
`O=C(N/N=C/c1cn(-c2ccccc2)nc1-c1ccccc1)c1ccco1` gave ATXN2 expr inh 19%, ATXN viability inactive, TGFb SMAD3 inh 23%, Gal4-VP16 FLuc 10µM*, HepG2 tox -24% and RORgamma inh 6.3µM*.
`O=C1/C(=C/c2cccnc2)SC(=S)N1C1CCS(=O)(=O)C1` (stereo not given) gave ATXN2 expr inh -8%, ATXN viability inactive, TGFb SMAD3 inh -10%, Gal4-VP16 FLuc inconclusive, HepG2 tox -33% and RORgamma inh 11µM*.
For COc1ccc(/C=C/C(=O)NC(=S)NNC(=O)Cc2cccs2)cc1 the results were ATXN2 expr inh -12%, ATXN viability inactive, TGFb SMAD3 inh inconclusive, Gal4-VP16 FLuc inconclusive, HepG2 tox -7% and RORgamma inh 11µM*.
For CCOC(=O)c1csc(NC(=O)c2ccc(S(=O)(=O)N(C)C)cc2)n1 the results were ATXN2 expr inh 1%, ATXN viability inactive, TGFb SMAD3 inh 12%, Gal4-VP16 FLuc 2%, HepG2 tox -23% and RORgamma inh 20%.
For COc1ccc(CCNC(=O)CCCCn2c(=O)c3ccccc3n(Cc3ccc(Cl)cc3)c2=O)cc1OC the results were ATXN2 expr inh -38%, ATXN viability inconclusive, TGFb SMAD3 inh -15% and HepG2 tox -1%.
Cc1csc(N/N=C/c2ccc([N+](=O)[O-])cc2)n1 was read as ATXN2 expr inh 33%, ATXN viability inactive, TGFb SMAD3 inh -4%, Gal4-VP16 FLuc -24%, HepG2 tox -5% and RORgamma inh -52%.
NC(=S)N/N=C/c1ccc(C(F)(F)F)cc1 was read as ATXN2 expr inh -28%, ATXN viability inactive, TGFb SMAD3 inh -29%, Gal4-VP16 FLuc 5.6µM*, HepG2 tox -22% and RORgamma inh 5µM*.
Screening Cc1c(Cl)cccc1NC(=S)NC(=O)CCN1C(=O)c2ccccc2C1=O returned ATXN2 expr inh 51%, ATXN viability inactive, TGFb SMAD3 inh inconclusive, Gal4-VP16 FLuc inconclusive, HepG2 tox -9% and RORgamma inh 16µM*.
Cc1ccc(/C=N/Nc2nncc(-c3ccccc3)n2)o1 was read as ATXN2 expr inh 37%, ATXN viability inactive, TGFb SMAD3 inh 5%, Gal4-VP16 FLuc 13µM*, HepG2 tox 16% and RORgamma inh 8.9µM*.
Screening O=C(Nc1cccc(-c2nn[nH]n2)c1)c1cccs1 returned ATXN2 expr inh 2%, ATXN viability inactive, TGFb SMAD3 inh 2%, Gal4-VP16 FLuc 10µM*, HepG2 tox 4% and RORgamma inh 7.9µM*.
`COc1ccc(NC(=S)c2ccc(N(C)C)cc2)cc1` gave ATXN2 expr inh 37%, ATXN viability inconclusive, TGFb SMAD3 inh -2%, Gal4-VP16 FLuc 21%, HepG2 tox 1% and RORgamma inh inconclusive.
`O=C(c1ccccc1)N1CCN(C(=O)N2CCOCC2)CC1` gave ATXN2 expr inh 2%, ATXN viability inactive, TGFb SMAD3 inh -8%, Gal4-VP16 FLuc 5%, HepG2 tox 2% and RORgamma inh 5%.
For COc1ccc(C(N)c2csc(Nc3ncccn3)n2)cc1 (stereo not given) the results were ATXN2 expr inh -29%, ATXN viability inactive, TGFb SMAD3 inh 2% and HepG2 tox -7%.
Screening CCOC(=O)c1c(-c2ccc(C)o2)csc1NC(=O)COC(=O)c1ccc(NC(N)=O)cc1 returned ATXN2 expr inh inconclusive, ATXN viability inconclusive, TGFb SMAD3 inh -18%, Gal4-VP16 FLuc 2%, HepG2 tox -51% and RORgamma inh -1%.
O=C(/C=C/Sc1ccccc1)c1ccccc1 was read as ATXN2 expr inh inconclusive, TGFb SMAD3 inh 10µM*, Gal4-VP16 FLuc inconclusive, HepG2 tox 16µM* and RORgamma inh inconclusive.
